From PubChem BioAssay
Only some compounds are listed: those with a hit (about 3% of all), similar ones and a draw of the others.
HEK293 viab: cell viability loss counter-screen; HEK-293-SNCA-luc viability, GF-AFC fluorescence, 24 h; Potency, µM (titrated, usually from 57.1 µM), hits mostly cytotoxic; 0.12% of 150,000 active; AID 1671193; note: nearly all actives have a fitted effect of over 30% in size
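Cytotoxicity counterscreen: after 24 h compound treatment of genome-edited SNCA-luciferase HEK-293 cells, live-cell protease substrate GF-AFC read by fluorescence after 30 min; activity scaled between DMSO (0%) and medium-only (-100%), curves Hill-fitted.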
KDM5B inhibitor: blocks human KDM5B histone demethylase activity | AID 1347165 | 2.6% of 220,000 active | Potency, µM (doses to about 57.7 µM), actives largely listed as inhibitors | KDM5B demethylase, FDH-coupled NADH fluorescence (FDH is formaldehyde dehydrogenase); note: nearly all actives have a fitted effect of over 70% in size
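qHTS format, multiple compound concentrations. Buffer 50 mM HEPES pH 7.5/0.01% Tween-20; 200 nM KDM5BΔAP final; 10 min compound preincubation; substrate-mix levels 12.5 µM peptide, 25 µM α-KG, 0.25 mM NAD⁺; 30 min RT; ΔRFU.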
IP6K1 inhibitor: IP6K1 kinase inhibition | IP6K1 kinase, ADP-Glo luminescence, 2 h; hits give low values | AID 1645851 | activity change, % (series mostly up to about 58 µM) | Q92551 | 0.81% of 140,000 active; in the data active = activity change below about -25%
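ADP-Glo luminescence measures ADP made by human IP6K1 during a 2 h RT reaction with ATP/IP6 (mix at 1.3 mM/130 uM); top library doses 57.5 and 19.1 uM final.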
SNCA expr inh: SNCA gene expression inhibition; HEK-293 SNCA-luciferase knock-in, luminescence, 24 h; Potency, µM (highest dose often 57.2 µM), usual class: inhibitors; 0.17% of 140,000 active; note: nearly all actives have a fitted effect of over 45% in size
Each line names hits and unclear results; the compound was inactive in the other large screens. Unless noted, calls come from the whole dose curve; as a rule, active = well fitted curve in the direction sought with a large enough effect; inconclusive = small, poorly fitted or top-dose-only effect, or another doubt; inactive = no such curve, though single readings can be large; an effect the other way counts as inactive or inconclusive.

COc1ccc(-c2cc3c(=O)n(CCNC(=O)c4c(F)cccc4Cl)ccn3n2)cc1	KDM5B inhibitor 22µM
O=C(NCC(F)F)C1CCCN(c2nc3ncccc3o2)C1 (stereo not given)	KDM5B inhibitor 28µM
COCCn1cnc2ccc(-c3ccc(F)cc3)nc2c1=O	KDM5B inhibitor 35.5µM
COc1ccc(NC(=O)c2cc3n(n2)CC(c2ccc4c(c2)OCO4)OC3)c(OC)c1 (stereo not given)	KDM5B inhibitor 35µM
CN(C)C(=O)Cc1cccc(C(F)(F)F)c1	none (no result: HEK293 viab, IP6K1 inhibitor, SNCA expr inh)
O=C(Nc1ccc(Cl)nc1)c1cccn2nccc12	KDM5B inhibitor 35µM
COc1cccc(-c2ccc(CN3CCCC(NC(=O)c4ccc(C)cc4)C3)cc2)c1 (stereo not given)	HEK293 viab inconclusive (no result: KDM5B inhibitor)
Cc1ccc(S(=O)(=O)N2CCCN(C(=O)c3cnn(Cc4ccccc4Cl)c3)CC2)cc1	none (no result: HEK293 viab, IP6K1 inhibitor, SNCA expr inh)
O=C(NCc1cccs1)c1nc(-c2cccnc2)c2cnccn12	KDM5B inhibitor 25µM
Cc1ccc(-c2ccc3nnc(CNC(=O)c4c(F)cccc4F)n3n2)cc1	KDM5B inhibitor 25µM
COCCN1CCNc2cc(Nc3cccc(N(C)C)c3)ncc2C1	KDM5B inhibitor 35µM
CN1CCCN(S(=O)(=O)c2ccccc2Br)c2ccccc21	none (no result: KDM5B inhibitor)
CCCCCc1ccc(C(=O)C(C)C)cc1	none (no result: HEK293 viab, IP6K1 inhibitor, SNCA expr inh)
O=C1CSC(c2ccc(Br)cc2)N1c1cccc(C(F)(F)F)c1 (stereo not given)	none (no result: HEK293 viab, IP6K1 inhibitor, SNCA expr inh)
CC(C)NC(=O)c1cc(-c2ccc(S(C)(=O)=O)cc2)c2cnn(C)c2n1	KDM5B inhibitor 89.1µM
Cc1ccc(-c2cccc(CN3CCCC3C(=O)N3CCCC(C)C3)c2)cc1Cl (stereo not given)	none (no result: HEK293 viab, KDM5B inhibitor, SNCA expr inh)
CS(=O)(=O)c1ccc(CN2C[C@H](O)C[C@H]2c2nc(-c3cnccn3)no2)cc1	KDM5B inhibitor 35µM
CCc1noc(-c2cccn3c(CNC(=O)c4ccccc4F)nnc23)n1	KDM5B inhibitor 31.6µM
CCOc1ccc2c(c1)cc(C(=O)Nc1ccc(F)cc1F)n2C	none (no result: HEK293 viab, IP6K1 inhibitor, SNCA expr inh)
CC(NC(=O)c1ccc2nccn2c1)c1ccc(F)cc1 (stereo not given)	KDM5B inhibitor 35µM
COc1cccc(-c2ccc(C(=O)N3CCC(NC(=O)C(C)(C)C)CC3)cc2)c1	none (no result: KDM5B inhibitor)
N#C/C(=C\c1ccc(OCc2ccc(Cl)c(Cl)c2)cc1)C(=O)c1ccccc1	none (no result: HEK293 viab, IP6K1 inhibitor, SNCA expr inh)
CCc1cc(NCC(c2ccc(C)o2)N2CCOCC2)n2nccc2n1 (stereo not given)	KDM5B inhibitor 31.6µM
COc1ccc(C(=O)Nc2nc3c(s2)C[C@@H]2[C@](C)(CO)[C@H](O)CC[C@@]2(C)[C@@H]3CC(=O)N2CCC(C)CC2)cc1	HEK293 viab inconclusive, KDM5B inhibitor 28µM
COc1ccc(Cn2c(C3CCN(C(=O)Cc4ccc(Cl)cc4)CC3)n[nH]c2=O)cc1	none
CCn1ccc(C(=O)NCc2cccnc2N(C)CCc2ccccn2)n1	KDM5B inhibitor 28µM
Cn1cnc(CN2CCNc3cc(Nc4ccccc4)ncc3C2)c1	none
COc1ccccc1C(=O)N1CCC2(CC1)CN(c1ncccn1)CC2CO (stereo not given)	KDM5B inhibitor 25µM
COc1ccc(-c2ccc(C(=O)NCCCc3ccccc3)c(Cl)c2)nn1	none (no result: HEK293 viab, KDM5B inhibitor, SNCA expr inh)
COc1ccc(CCNC(=O)CC2Sc3ccccc3NC2=O)cc1 (stereo not given)	none (no result: HEK293 viab, IP6K1 inhibitor, SNCA expr inh)
CC(C)c1nc2nccc(-c3ccc(F)cc3)n2n1	KDM5B inhibitor 28µM
COc1ccc(-c2ccnc3nc(-c4ccccc4OC)nn23)c(F)c1	KDM5B inhibitor inconclusive
Cc1cc(S(=O)(=O)c2ccc([N+](=O)[O-])cn2)ccc1Br	none (no result: HEK293 viab, IP6K1 inhibitor, SNCA expr inh)
COc1ccc2[nH]c(=O)c(CCC(=O)NCCc3ccccn3)cc2c1	KDM5B inhibitor inconclusive
COc1ccc(-c2ccnc3nc(-c4ccco4)nn23)c(F)c1	KDM5B inhibitor 16µM
CN(C)c1cccc(C(=O)NCC2CCN(c3cc(-c4ccc(Cl)cc4)[nH]n3)CC2)c1	KDM5B inhibitor 32µM
Cc1nc(CC2CCN(C(=O)c3cc4c(s3)CCC(C)C4)CC2)no1 (stereo not given)	none
CC(C)Cc1nc2nccc(-c3cccs3)n2n1	KDM5B inhibitor 25µM
O=C(NCC1CCCO1)Nc1c(NC2CCCC2)c2ccccc2oc1=O (stereo not given)	none (no result: HEK293 viab, IP6K1 inhibitor, SNCA expr inh)
CCN1C(C(=O)c2ccccc2)=C(OC(=O)C(C)C)c2ccccc2S1(=O)=O	KDM5B inhibitor inconclusive, SNCA expr inh inconclusive
CC(C)N1C[C@H](O)C[C@H]1c1nnc2n1CCN(C(=O)c1ccsc1)C2	KDM5B inhibitor inconclusive, SNCA expr inh 25µM
O=C(NCCN[S+](=O)([O-])c1cccc(C(F)(F)F)c1)c1ccc(-c2cncnc2)cc1	none (no result: HEK293 viab, KDM5B inhibitor, SNCA expr inh)
N#Cc1nc(Cc2ccccc2)oc1NCc1ccc(F)cc1	none (no result: HEK293 viab, IP6K1 inhibitor, SNCA expr inh)
O=C(O)CCn1ncc2cc(OCC3CCN(c4ncc(F)cn4)CC3)ccc21	KDM5B inhibitor 35.5µM, SNCA expr inh inconclusive
O=C(c1ccc(Cn2cccn2)o1)N1CCCC2(CCC(=O)N(C3CC3)C2)C1 (stereo not given)	none
COCCNC(=O)C1CCCN1Cc1ccc(-c2cc(C)cc(C)c2)cc1 (stereo not given)	none (no result: KDM5B inhibitor)
O=S(=O)(N[C@H]1CO[C@H]2[C@@H]1OC[C@@H]2Nc1nccc(-c2ccc3c(c2)OCO3)n1)c1ccc2ccccc2c1	KDM5B inhibitor 28µM, SNCA expr inh inconclusive
Cc1ccc2c(c1)C(Cc1nc3ccccc3c(=O)n1CCCO)C(=O)N2C(C)C (stereo not given)	none (no result: HEK293 viab, IP6K1 inhibitor, SNCA expr inh)
COc1cccc(C(=O)NCCn2ccn3nc(-c4ccc(C)cc4C)cc3c2=O)c1OC	KDM5B inhibitor inconclusive
CCCCNc1ncc(C(=O)O)c(C)n1	KDM5B inhibitor 14.1µM
Cn1ccc(NC(=O)c2ccc3c(c2)C2(CCN(CC4CC4)C2)CN3Cc2ccccc2)n1 (stereo not given)	KDM5B inhibitor inconclusive
COCCNc1ncc(-c2ccc(NC(C)=O)cc2)c2c1OCC2	KDM5B inhibitor 35.5µM
COc1ccc(-c2cc3nc4c(c(=O)n3[nH]2)CN(C(=O)c2ccc3[nH]ccc3c2)CC4)cc1	KDM5B inhibitor 16µM, SNCA expr inh inconclusive
Cc1cc(C[C@@H]2COC[C@@H]2NC(=O)c2cc(C)oc2-c2ccccc2)on1	KDM5B inhibitor 28µM
